Compounds without any hit were thinned out: in the full panel of roughly 79,000, 15% have a hit. Calls of active or inactive are those of the source. Rule as the data show it: active = growth inhibition above about 70%; inactive = the rest.
Assays:
[1] = NCI Yeast Anticancer Drug Screen. Data for the rad50 strain (AID 155);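 also: 0% = growth of vehicle-only cultures of the same strain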; conditions: S. cerevisiae rad50 strain growth inhibition, hits give high values
Procedure, shortened: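 Genetically altered yeast (DNA repair pathway); compound treatment; growth inhibition vs vehicle ctrl.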

[2] = NCI Yeast Anticancer Drug Screen. Data for the mec2-1 strain (AID 157); conditions: S. cerevisiae mec2-1 strain, hits give high values
Procedure, shortened: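 Each compound was tested on mec2-1 yeast, a strain altered in DNA damage repair or cell cycle control. Growth inhibition is reported relative to vehicle.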

[3] = NCI Yeast Anticancer Drug Screen. Data for the sgs1 mgt1 strain (AID 161);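 also: 0% = growth of cultures given vehicle only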; conditions: S. cerevisiae sgs1 mgt1 strain, hits give high values
Procedure, shortened: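 Read-out: growth inhibition vs vehicle controls. Cells: mutant yeast strain deficient in DNA damage repair.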

[4] = NCI Yeast Anticancer Drug Screen. Data for the cln2 rad14 strain (AID 165);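 also: 0% = growth equal to vehicle treated cultures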; conditions: S. cerevisiae cln2 rad14 strain, hits give high values
Procedure, shortened: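 Test compounds were added to cln2 rad14 yeast cultures; inhibition of growth was then determined by comparison with vehicle treatment.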

[5] = NCI Yeast Anticancer Drug Screen. Data for the bub3 strain (AID 167); conditions: S. cerevisiae bub3 mutant strain, hits give high values
Procedure, shortened: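 Yeast carrying a defined mutation is treated with each compound, and growth is compared with that of vehicle-exposed cells to give inhibition.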

[6] = NCI Yeast Anticancer Drug Screen. Data for the mlh1 rad18 strain (AID 175); conditions: S. cerevisiae mlh1 rad18 strain growth inhibition, hits give high values
Procedure, shortened: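 Inhibition values reflect reduced growth of mutant yeast versus vehicle-treated controls following compound exposure; the mutations affect DNA damage repair.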

[7] = at 5.0 µM (retest, dose inferred, filed as 0.5)
[8] = at 50.0 µM (retest, dose inferred, filed as 5.0)

Measured: growth inhibition

O=C(CN1CCCCC1)CC(O)(C(F)(F)F)C(F)(F)F
active: [6]; at 50.0 µM 77.3%
inactive: [1]; [7] 29% | [1]; [8] 39% | [1]; at 50.0 µM 5.85% | [2]; [7] 20% | [2]; [8] 33% | [2]; at 50.0 µM 8.45% | [3]; [7] 10% | [3]; [8] 20% | [3]; at 50.0 µM 6.25% | [4]; [7] 2% | [4]; [8] 50% | [4]; at 50.0 µM 15.6% | [5]; [7] 11% | [5]; [8] 23% | [5]; at 50.0 µM 7.5% | [6]; [7] 31% | [6]; [8] 34%

CN1C(=S)C(=N)OC1c1ccccc1F (stereo not given)
inactive: [1]; [7] 7% | [2]; [7] 16% | [3]; [7] 7% | [4]; [7] -2% | [4]; at 50.0 µM 33.4% | [5]; [7] 10% | [6]; [7] -13%
active: [1]; [8] 91% | [1]; at 50.0 µM 84.3% | [2]; [8] 97% | [2]; at 50.0 µM 75.3% | [3]; [8] 98% | [3]; at 50.0 µM 85.6% | [4]; [8] 82% | [5]; [8] 99% | [5]; at 50.0 µM 89.2% | [6]; [8] 96% | [6]; at 50.0 µM 84.8%

CC1(C(=O)O)CCC2(C)CCC3(C)C(=CC(=O)C4C5(C)CCC(O)C(C)(C)C5CCC43C)C2C1 (stereo not given)
inactive: [1]; [7] 12% | [1]; [8] 61% | [1]; at 50.0 µM 52.4% | [2]; [7] 23% | [2]; at 50.0 µM 64.8% | [3]; [7] 10% | [3]; at 50.0 µM 65% | [4]; [7] 30% | [5]; [7] 29% | [5]; at 50.0 µM 60.5% | [6]; [7] 18%
active: [2]; [8] 78% | [3]; [8] 74% | [4]; [8] 84% | [4]; at 50.0 µM 75.7% | [5]; [8] 78% | [6]; [8] 80% | [6]; at 50.0 µM 71.3%

C/C(=N\NC(N)=S)c1ccc(C2CCCCC2)cc1
active: [1]; [7] 73% | [1]; [8] 97% | [1]; at 50.0 µM 97.2% | [2]; [8] 98% | [2]; at 50.0 µM 95.7% | [3]; [7] 88% | [3]; [8] 99% | [3]; at 50.0 µM 98.2% | [4]; [8] 97% | [4]; at 50.0 µM 97% | [5]; [8] 97% | [5]; at 50.0 µM 96.2% | [6]; [7] 83% | [6]; [8] 97% | [6]; at 50.0 µM 94.5%
inactive: [2]; [7] 68% | [4]; [7] 61% | [5]; [7] 60%

O=C1C2CCCC3CCCC(C(=O)N1O)C32 (stereo not given)
active: [1]; [7] 89% | [1]; [8] 96% | [1]; at 50.0 µM 91.9% | [2]; [7] 90% | [2]; [8] 98% | [2]; at 50.0 µM 93% | [3]; [7] 70% | [3]; [8] 94% | [3]; at 50.0 µM 93.5% | [4]; at 50.0 µM 74.7% | [5]; [7] 93% | [5]; [8] 97% | [5]; at 50.0 µM 92% | [6]; [7] 87% | [6]; [8] 97% | [6]; at 50.0 µM 90.3%
inactive: [4]; [7] 52% | [4]; [8] 69%

CCOC(=O)C(Br)C(Br)c1cccc(Cl)c1 (stereo not given)
inactive: [1]; [7] 53% | [2]; [7] 64% | [4]; [7] 31% | [5]; [7] 57%
active: [1]; [8] 99% | [1]; at 50.0 µM 99.5% | [2]; [8] 99% | [2]; at 50.0 µM 99.7% | [3]; [7] 84% | [3]; [8] 99% | [3]; at 50.0 µM 99.8% | [4]; [8] 99% | [4]; at 50.0 µM 99.4% | [5]; [8] 99% | [5]; at 50.0 µM 99.8% | [6]; [7] 84% | [6]; [8] 99% | [6]; at 50.0 µM 99.5%

CC(C)COC(=O)c1ccc(N=Cc2ccc(C=Nc3ccc(C(=O)OCC(C)C)cc3)cc2)cc1
inactive: [1]; [7] 25% | [1]; [8] 25% | [1]; at 50.0 µM 31.6% | [2]; [7] 16% | [2]; [8] 16% | [2]; at 50.0 µM -34.1% | [3]; [7] 14% | [3]; [8] 14% | [3]; at 50.0 µM -10.2% | [4]; [7] 7% | [4]; [8] 7% | [4]; at 50.0 µM 1.75% | [5]; [7] 9% | [5]; [8] 9% | [5]; at 50.0 µM -20.8% | [6]; [7] -1% | [6]; [8] -1% | [6]; at 50.0 µM -12.3%

COC12CC(=O)C(C(C)=O)=C(O)C1(C)c1c(OC(C)=O)c(C)c(O)c(C(C)=O)c1O2 (stereo not given)
active: [3]; [8] 73% | [5]; [8] 92% | [6]; at 50.0 µM 92.8%
inactive: [1]; [7] 17% | [1]; [8] 57% | [1]; at 50.0 µM 45.1% | [2]; [7] 14% | [2]; [8] 63% | [2]; at 50.0 µM 52.3% | [3]; [7] 31% | [3]; at 50.0 µM 19.2% | [4]; [7] 19% | [4]; [8] 50% | [4]; at 50.0 µM 41% | [5]; [7] 62% | [5]; at 50.0 µM 43.5% | [6]; [7] 19% | [6]; [8] 64%

Cc1ccc(C(C)(C)C)c(O)c1O
active: [1]; [8] 98% | [1]; at 50.0 µM 91.2% | [2]; [8] 98% | [2]; at 50.0 µM 91.7% | [3]; at 50.0 µM 92.1% | [4]; [8] 98% | [4]; at 50.0 µM 91.8% | [5]; [8] 98% | [5]; at 50.0 µM 91.4% | [6]; [8] 97% | [6]; at 50.0 µM 90.5%
inactive: [1]; [7] 4% | [2]; [7] -18% | [3]; [7] 1% | [3]; [8] 52% | [4]; [7] 8% | [5]; [7] -9% | [6]; [7] -25%

CCCCCC/C=C1\CCC(CN2CCOCC2)C1=O (stereo not given)
inactive: [1]; [7] 53% | [2]; [7] 23% | [2]; at 50.0 µM 52% | [3]; [7] 16% | [4]; [7] 25% | [4]; at 50.0 µM 63% | [5]; [7] 48% | [6]; [7] 59%
active: [1]; [8] 96% | [1]; at 50.0 µM 81.7% | [2]; [8] 97% | [3]; [8] 96% | [3]; at 50.0 µM 79.7% | [4]; [8] 79% | [5]; [8] 98% | [5]; at 50.0 µM 82.5% | [6]; [8] 97% | [6]; at 50.0 µM 74.8%

Reference: PubChem BioAssay (NCI)
